We go through 26 compounds from PubChem BioAssay (NCI).

This is part of a sample that, as a whole, favours compounds with a hit. Of some 83,000 tested, about 20% had one in any assay.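 Method: cells in 96-well plates; compound added at one concentration; 48 h incubation; percent growth measured; values under 10 scored active.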 A number with no mark means an inactive call. Calls of active or inactive are those of the source.

Assay in all cases: NCI-60 one-dose screen, 48 h (100 = growth as untreated, 0 = no growth, -100 = all killed)
Holding throughout (conditions): 10 µM unless noted

The subject of assay [1] is SK-MEL-2 melanoma.
In assay [2] the test system is EKVX NSCLC.
Assay [3] concerns SN12C renal.
Assay [4] has as its system UO-31 renal.
In assay [5] the test system is TK-10 renal.
For assay [6], the system named is ACHN renal.
Assay [7] concerns CAKI-1 renal.
Assay [8] has as its system A498 renal.
Assay [9] has as its system CCRF-CEM leukemia.
Assay [10] relates to MOLT-4 leukemia.

For the compound `C[C@H](CCC(=O)NCc1ccc(C(=O)Nc2ccccc2N)cc1)[C@H]1CC[C@H]2[C@@H]3[C@@H](O)C[C@@H]4C[C@H](O)CC[C@]4(C)[C@H]3CC[C@]12C`, the growth in assay [1] was 68.8%; in assay [2], 69.4%; in assay [3] it was 69.5%; in assay [4] it was 56.7%; in assay [5], 54.8%; in assay [6], 92.9%. In addition, the growth in [7] is 58.4%; in assay [8] it was 59.5%; in assay [9] it was 7.16% (active); in assay [10], 10.7%.

On to `COc1ccc(/C=C(\C#N)C(=O)N2c3ccccc3Sc3ccc(SC)cc32)cc1F`, for which the growth was 96.2% in assay [1]; 97.8% in assay [2]; 99.4% in assay [3]; 76.2% in assay [4]; 97.1% in [5]; 88.5% in assay [6]. Further, the growth in assay [7] was 68.9%; in assay [8], 79.5%; in assay [9], 93.9%; in assay [10], 82.9%.

For the compound `CC1=CC(=O)C2=C(C)CC(OC(=O)CCc3ccccc3)[C@@H]3[C@H](OC(=O)[C@@H]3C)[C@@H]12` (stereo not given in full), the growth in assay [1] was 103%; in assay [2], 102%; in [3] it was 95.3%; in assay [4], 79.1%; in assay [5], 102%; in [6] it was 101%. Besides, the growth in [7] was 86.1%; in assay [8] it was 82.4%; in assay [9], 88.7%; in [10], 83.6%.

As to `O=C(CCn1c[n+](CC(=O)c2ccc(-c3ccccc3)cc2)c2ccccc21)Nc1cccc2cccnc12`, the growth is 65.4% in assay [1]; 61.9% in assay [2]; 53.6% in [3]; 82.6% in assay [4]; 97.5% in [5]; 103% in [6]. The growth in [7] was 77.7%; in [8] it was 88.7%; in assay [9] it was 36.1%; in assay [10], 47.9%.

In the case of `CCn1c(SCC(=O)Nc2cccc(C(=O)/C=C/c3cc(OC)c(OC)c(OC)c3)c2)nc2ccccc2c1=O`, the growth in assay [1] is 109%; in assay [2], 68.6%; in assay [3] it was 37.6%; in [4], 37.5%; in assay [5], 132%; in assay [6] it was 41.7%. The growth was 45.4% in assay [7], 71.3% in [8], 4.6% (active) in [9] and 22.4% in assay [10].

Regarding `Cn1cc(-c2nc(N)nnc2-c2c[nH]c3ccccc23)c2cc(Br)ccc21`, the growth is 19.5% in assay [1]; 45.6% in assay [2]; 27.9% in [3]; 33.5% in assay [4]; 88.6% in assay [5]; 38.9% in assay [6]. Moreover, the growth in assay [7] is 25.2%; in [8], -12.1% (active); in [9] it was 7.57% (active); in [10], 8.98% (active).

Consider `Cn1cc(-c2nc(N)nnc2-c2c[nH]c3ccc(Br)cc23)c2cc(Br)ccc21`, for which the growth is 26.8% in assay [1]; 65.1% in assay [2]; 44.7% in [3]; 54.1% in assay [4]; 98% in assay [5]; 52% in assay [6]. Moreover, the growth in [7] was 40.3%; in assay [8], 18.3%; in assay [9], 11.8%; in assay [10], 17.7%.

Take `N=c1c2cc(-c3ccccc3)oc2ncn1/N=C/c1ccc(Cl)cc1`: the growth in assay [1] was 101%; in assay [2] it was 84.7%; in assay [3], 62.6%; in assay [4] it was 94%; in assay [5] it was 112%; in assay [6], 34.3%. Moreover, the growth in assay [7] was 97.7%; in assay [8], 99.7%; in [9], 71.2%; in assay [10] it was 88.2%.

With `COc1ccc(-c2nc3ccc(-c4nnc(SCC(=O)Nc5ccc(C(=O)/C=C/c6ccc(Cl)cc6)cc5)o4)cc3[nH]2)cc1`, the growth in assay [1] was 111%; in assay [2], 99.7%; in [3], 88.3%; in assay [4] it was 85.3%; in assay [5] it was 120%; in assay [6] it was 97.7%. Moreover, the growth is 97.2% in assay [7], 84.3% in assay [8], 96% in assay [9] and 88.3% in assay [10].

`CCc1nn2c(C)cc(C)nc2c1Cc1ccc(/C=C/CN2CCN(CCOCCOCCN3CCN(C/C=C/c4ccc(Cc5c(CC)nn6c(C)cc(C)nc56)cc4)CC3)CC2)cc1`: the growth in assay [1] was 79.4%; in [2], 46.6%; in [3] it was 31.4%; in assay [4], -95.9% (active); in assay [5], 103%; in assay [6] it was 1.5% (active). The growth is -16.2% (active) in assay [7], 69.7% in assay [8], -10.2% (active) in assay [9] and -17.6% (active) in [10].

`CNC1CCc2c(sc(NC(=O)c3ccc(C(C)(C)C)cc3)c2C(N)=O)C1` (stereo not given): the growth in assay [1] was 72.8%; in [2], 54.6%; in assay [3], 69.2%; in [4], 79.5%; in [5], 101%; in assay [6], 37%. Besides, the growth is 42.4% in [7], 73.9% in [8], 11.5% in assay [9] and 0.786% (active) in assay [10].

In the case of `Nc1cc(F)ccc1NC(=O)c1ccc(NC(=O)C/C=C/c2cccnc2)cc1`, the growth in assay [1] was 41.3%; in [2] it was 73%; in assay [3] it was 29.5%; in assay [4], 52.6%; in [5], 52.9%; in assay [6], 55.9%. The growth was 66.4% in [7], 43.2% in assay [8], 24.6% in [9] and 40.7% in assay [10].

On to `O=C1C(c2ccccc2)=C(N2CCc3ccccc32)OC1(Cl)Cl`, for which the growth was 92.2% in assay [1]; 76.3% in assay [2]; 77.5% in assay [3]; -23.6% (active) in assay [4]; 27.6% in assay [5]; -63.8% (active) in [6]. In addition, the growth was 4.78% (active) in assay [7], 69.2% in assay [8], -17.8% (active) in assay [9] and 0.0776% (active) in assay [10].

For `CCNC(=O)Oc1ccc(/C(=C(/C)c2ccccc2)c2ccc(OCCN3CCCCCC3)cc2)cc1`, the growth in assay [1] was -30% (active); in assay [2], 52.4%; in [3] it was 26.4%; in assay [4] it was -20.3% (active); in assay [5], 66.5%; in assay [6], 18.9%. For the same compound, the growth in assay [7] is 8.75% (active); in assay [8], 26.6%; in assay [9], 7.24% (active); in [10], 2.51% (active).

Regarding `CS(=O)(=O)c1ccc(-n2cc(/C=N/O)c(-c3ccccc3)n2)cc1`, the growth was 92.3% in [1]; 81.7% in assay [2]; 89.5% in assay [3]; 76% in [4]; 92.5% in assay [5]; 78.4% in assay [6]. In addition, the growth is 73.8% in assay [7], 83.7% in [8], 33.8% in assay [9] and 28.7% in assay [10].

For `NS(=O)(=O)c1ccc(Nc2nc(Nc3ccccc3)nc3nnc(SCC(=O)NC4CCCCC4)n23)cc1`, the growth in assay [1] was 106%; in assay [2], 103%; in assay [3], 100%; in assay [4] it was 80.8%; in assay [5], 104%; in assay [6] it was 99.1%. Besides, the growth was 83.7% in assay [7], 97.2% in assay [8], 101% in assay [9] and 101% in [10].

As to `O=C1CC(=O)N2CSCN(C(c3ccccc3)c3nc4ncncc4[nH]3)C2=N1` (stereo not given), the growth in assay [1] is 96.6%; in assay [2] it was 94.3%; in assay [3] it was 103%; in [4] it was 79.6%; in assay [5] it was 106%; in assay [6], 99.8%. Besides, the growth in assay [7] was 93.2%; in assay [8] it was 85.8%; in assay [9], 108%; in assay [10], 112%.

For the compound `CCOC(=O)C(=O)CC(=O)N1C(=S)NC(=O)C1CC(C)C` (stereo not given), the growth in assay [1] was 111%; in [2], 98.2%; in [3], 97.6%; in assay [4], 84%; in assay [5], 106%; in assay [6], 103%. In addition, the growth in assay [7] is 102%; in [8] it was 98.6%; in [9] it was 100%; in [10], 108%.

Take `CC1(C)CC[C@]2(CN)CC[C@]3(C)C(=CC[C@@H]4[C@@]5(C)CCCNC(C)(C)[C@@H]5CC[C@]43C)[C@H]2C1`: the growth in assay [1] was 108%; in assay [2] it was 96%; in assay [3] it was 99.5%; in assay [4], 89%; in assay [5], 111%; in assay [6], 109%. The growth in [7] is 93.2%; in assay [8], 98%; in assay [9], 79.4%; in assay [10] it was 82.8%.

As to `COc1cc(OC)c(/C=C/S(=O)(=O)Cc2ccc(OC)c(NC(=O)CCC(=O)NO)c2)c(OC)c1`, the growth is 46.6% in assay [1]; 36.1% in assay [2]; 22.7% in assay [3]; 34.1% in assay [4]; 64.4% in assay [5]; 28.1% in assay [6]. Besides, the growth was 25.3% in assay [7], -20.8% (active) in assay [8], 11.5% in assay [9] and 17.2% in [10].

On to `COc1cc2oc(-c3cccc(N)c3)cc(=O)c2c(OC)c1OC`, for which the growth was 102% in [1]; 104% in [2]; 96.6% in [3]; 80.6% in [4]; 96.9% in assay [5]; 103% in [6]. The growth is 83.5% in assay [7], 101% in assay [8], 102% in assay [9] and 106% in assay [10].

On to `CCn1c(SCC(=O)Nc2cccc(C(=O)/C=C/c3ccccc3Cl)c2)nc2ccccc2c1=O`, for which the growth in assay [1] is 110%; in [2], 85.8%; in [3] it was 88.4%; in [4], 68%; in [5], 125%; in [6], 97%. Besides, the growth was 84.6% in assay [7], 94% in assay [8], 77.8% in assay [9] and 93.2% in assay [10].

Take `FC(F)(F)c1cc(Nc2cccc(Oc3ccc(NC4=NCCN4)nc3)c2)ccc1Cl`: the growth in assay [1] is 5.11% (active); in assay [2], 12.6%; in [3] it was -24.8% (active); in assay [4] it was 21.9%; in assay [5], 27.5%; in [6] it was 1.37% (active). The growth was 16.2% in assay [7], 37.9% in [8], 14.6% in assay [9] and 9.2% (active) in [10].

Regarding `Nc1ncc(-c2ccc(NS(=O)(=O)c3ccc(Cl)c(Cl)c3)cc2)[nH]1`, the growth in assay [1] was 105%; in assay [2], 86.7%; in assay [3], 90.9%; in assay [4], 76.3%; in assay [5], 80%; in [6], 95.7%. The growth was 71.6% in [7], 85.1% in assay [8], 55.2% in assay [9] and 73.9% in assay [10].

Consider `Nc1ncc(-c2ccc3ncnc(Nc4cccc(Cl)c4F)c3c2)cn1`, for which the growth is 95.3% in assay [1]; 11.7% in assay [2]; 50.9% in assay [3]; 34.6% in assay [4]; -2.85% (active) in assay [5]; 25.3% in assay [6]. The growth is 38% in assay [7], -10.7% (active) in assay [8], 65.6% in assay [9] and 72.3% in assay [10].

For `O=C(CSc1nc2ccccc2c(=O)n1-c1ccccc1)Nc1ccc(-c2nc3ccc([N+](=O)[O-])cc3[nH]2)cc1`, the growth is 89.5% in assay [1]; 93.5% in assay [2]; 72.4% in assay [3]; 76.9% in assay [4]; 127% in [5]; 88.2% in assay [6]. For the same compound, the growth in assay [7] is 78.2%; in assay [8], 77.8%; in assay [9] it was 22.1%; in assay [10], 20.4%.
